Several values for one entry are separate records, joined by “and”; a condition that tells them apart may be missing. Equal values may be shown once. Results filed as inconclusive are left out. A call without a number means that no potency is given here. Activity calls are given as the source filed them. Calls come from the whole dose curve. Positions of bridges follow the written chain, without caps; N, C: chain ends. Non-standard residues stand in square brackets, D forms with d. Residues, ends and D or L forms follow the SMILES beside them. *: point of attachment. Dab(CH2SO3H) = N[C@@H](CCNCS(=O)(=O)O)C(=O)O; X3 = CC[C@@H](C)CCCCC(=O)*; Dab = NCC[C@H](N)C(=O)O
Test: qHTS assay for small molecule disruptors of the mitochondrial membrane potential - cell viability (AID 720634); note: nearly all actives have a fitted effect of over 20% in size
Details: HepG2 viability, ATP luminescence (CellTiter-Glo), 1 h; series mostly up to 83.2 µM
Description: U.S. Tox21 Program National Center for Advancing Translational Sciences [NCATS] NIH Chemical Genomics Center [NCGC] U.S. Environmental Protection Agency [EPA] National Institutes of Environmental Health Sciences [NIEHS] National Toxicology Program [NTP] U.S. Food and Drug Administration [FDA] Tox21 Assay Overview: Mitochondrial membrane potential (MMP), one of the parameters for mitochondrial function, is generated by mitochondrial electron transport chain that creates an electrochemical gradient by a series of redox reactions. This gradient drives the synthesis of ATP, a crucial molecule for various cellular processes. Measuring MMP in living cells is commonly used to assess the effect of chemicals on mitochondrial function; decreases in MMP can be detected using lipophilic cationic fluorescent dyes. […] The dye accumulates in the mitochondria of healthy cells as aggregates, with red fluorescence. The mitochondrial potential decreases and the dye could not accumulate in the mitochondria and remains in the cytoplasm in monomers, with green fluorescence. In addition to the mitochondrial potential assay, these cells were also used to test the cytotoxicity by determining the cell viability in the culture based on the quantitation of ATP present. The cytotoxicity was measured in the same assay well of MMP assay.
Tox21 Assay Protocol Summary: 2,000 HepG2 cells in 5 uL/well were dispensed into black, clear-bottom 1536-well plates using a Multidrop Combi (Thermo Scientific) dispenser. The assay plates were incubated for an overnight at 37 C to allow cells to attach to the wells, followed by the transfer of 23 nL compound or DMSO vehicle by a pin tool (Kalypsys). The plates were incubated for 1 hr at 37 C and 5% CO2, followed by the addition of 5 uL of 2X m-MPI dye into each well using Flying Reagent Dispenser (Aurora Discovery) and then CellTiter-Glo reagent was added at 4 uL/well and incubated 30 min at room temperature. Then luminescence intensity was quantified on a ViewLux CCD-based plate reader.
Potency is the fitted concentration of half-maximal effect.

Q: For O=[N+]([O-])c1ccc(O)c2ncccc12, which Potency is on record?
A: inactive

Q: For CC(C)(Oc1ccc(C2CCCc3ccccc32)cc1)C(=O)O (stereo not given), which Potency is on record?
A: inactive

Q: For CC[C@H]1OC(=O)C[C@@H](O)[C@H](C)[C@@H](O[C@@H]2O[C@H](C)[C@@H](O)[C@H](N(C)C)[C@H]2O)[C@@H](CCN2C[C@H](C)C[C@H](C)C2)C[C@@H](C)C(=O)/C=C/C(C)=C/[C@@H]1CO[C@@H]1O[C@H](C)[C@@H](O)[C@@H](OC)[C@H]1OC, which Potency is on record?
A: inactive

Q: With CC[N+](CC)(CC)CCC(O)(c1ccccc1)C1CCCCC1 (stereo not given) as the compound, how does the Potency read?
A: inactive

Q: For NC(=O)[C@@H]1CCCN1C(=O)[C@H](Cc1cnc[nH]1)NC(=O)[C@@H]1CCC(=O)N1, which Potency is on record?
A: inactive

Q: For CCN(CC)CCNC(=O)c1ccc(NS(C)(=O)=O)cc1, which Potency is on record?
A: inactive

Q: Which Potency does the source give for S=C1NC=NC2N=CNC12 (stereo not given) here?
A: inactive

Q: For COC(=O)[C@H]1[C@H]2C[C@H]3c4[nH]c5ccccc5c4CCN3C[C@H]2CC[C@@H]1O, which Potency is on record?
A: inactive

Q: With CC[C@@]1([C@@H]2O[C@@H]([C@H]3O[C@@](O)(CO)[C@H](C)C[C@@H]3C)C[C@@H]2C)CC[C@H]([C@]2(C)CC[C@]3(C[C@H](O)[C@@H](C)[C@@H]([C@@H](C)[C@@H](OC)[C@H](C)C(=O)O)O3)O2)O1 (stereo in doubt) as the compound, how does the Potency read?
A: inactive

Q: With CCCCCCCCOC(=O)c1cc(O)c(O)c(O)c1 as the compound, how does the Potency read?
A: 13.7 µM (active)

Q: Which Potency does the source give for NC(N)=NCc1cccc(I)c1 here?
A: inactive

Q: For C=CC[N+]1([C@H]2C[C@H]3[C@@H]4CC[C@H]5C[C@H](O)[C@@H](N6CCOCC6)C[C@]5(C)[C@H]4CC[C@]3(C)[C@H]2OC(C)=O)CCCC1, which Potency is on record?
A: inactive

Q: Which Potency does the source give for CC/C(=C(/CC)c1ccc(OP(=O)(O)O)cc1)c1ccc(OP(=O)(O)O)cc1 here?
A: inactive

Q: Which Potency does the source give for CC(C)c1ccc2sc3ccccc3c(=O)c2c1 here?
A: 34.4 µM (active)

Q: For COc1ccc(/C=C/C(=O)Nc2ccccc2C(=O)O)cc1OC, which Potency is on record?
A: inactive

Q: For CCC1OC(=O)C[C@@H](O)[C@H](C)[C@@H](O[C@@H]2O[C@H](C)C[C@H](N(C)C)[C@H]2O)[C@@H](CC=O)C[C@@H](C)C(=O)/C=C/[C@]2(C)OC2C1C (stereo not given in full), which Potency is on record?
A: inactive

Q: For CC[C@@H](C)CCCCC(=O)N[C@@H](CCNCS(=O)(=O)O)C(=O)N[C@H](C(=O)N[C@@H](CCNCS(=O)(=O)O)C(=O)N[C@H]1CCNC(=O)[C@H]([C@@H](C)O)NC(=O)[C@H](CCNCS(=O)(=O)O)NC(=O)[C@H](CCNCS(=O)(=O)O)NC(=O)[C@H](CC(C)C)NC(=O)[C@@H](CC(C)C)NC(=O)[C@H](CCNCS(=O)(=O)O)NC1=O)[C@@H](C)O (X3-[Dab(CH2SO3H)]T[Dab(CH2SO3H)][Dab][Dab(CH2SO3H)][dL]L[Dab(CH2SO3H)][Dab(CH2SO3H)]T; lactam 4-C), which Potency is on record?
A: inactive

Q: Which Potency does the source give for CO/N=C(\C(=O)N[C@@H]1C(=O)N2C(C(=O)[O-])=C(C[n+]3cccc4c3CCC4)CS[C@H]12)c1csc(N)n1 here?
A: inactive

Q: Which Potency does the source give for N=C(N)c1ccc(/C=C/c2ccc(C(=N)N)cc2O)cc1 here?
A: inactive

Q: Which Potency does the source give for NCCCC(=O)O here?
A: inactive

Q: With CC(C)OC(=O)Nc1ccc2nc(-c3cscn3)[nH]c2c1 as the compound, how does the Potency read?
A: inactive

Q: Which Potency does the source give for CNCCC=C1c2ccccc2CCc2ccccc21 here?
A: inactive

Q: With CC(C)[N+]1(C)[C@@H]2CC[C@H]1CC(OC(=O)C(CO)c1ccccc1)C2 (stereo not given in full) as the compound, how does the Potency read?
A: inactive

Q: For c1ccc2c(c1)OCC(CN1CCCCC1)O2 (stereo not given), which Potency is on record?
A: inactive

Q: With CCC(O)c1ccccc1 (stereo not given) as the compound, how does the Potency read?
A: inactive

Q: Which Potency does the source give for CN1[C@@H](CC(=O)c2ccccc2)CCC[C@H]1C[C@H](O)c1ccccc1 here?
A: inactive

Q: With O=C1c2ccccc2CN2C(=O)c3ccccc3CN12 as the compound, how does the Potency read?
A: inactive

Q: With N#Cc1nc(Cl)c(Cl)c(Cl)c1Cl as the compound, how does the Potency read?
A: inactive

Q: Which Potency does the source give for O=P(O)(O)OP(=O)(O)OP(=O)(O)O here?
A: inactive

Q: With COc1cc2c(cc1O)CCN[C@]21CS[C@@H]2c3c(OC(C)=O)c(C)c4c(c3[C@H](COC1=O)N1[C@@H]2[C@H]2c3c(cc(C)c(OC)c3O)C[C@@H]([C@@H]1O)N2C)OCO4 as the compound, how does the Potency read?
A: inactive

Q: For CC(=O)NC[C@H]1CN(c2ccc(N3CCOCC3)c(F)c2)C(=O)O1, which Potency is on record?
A: inactive

Q: With CC[C@H]1OC(=O)C[C@@H](O)[C@H](C)[C@@H](O[C@@H]2O[C@H](C)[C@@H](O[C@H]3C[C@@](C)(O)[C@@H](O)[C@H](C)O3)[C@H](N(C)C)[C@H]2O)[C@@H](CC=O)C[C@@H](C)C(=O)/C=C/C(C)=C/[C@@H]1CO[C@@H]1O[C@H](C)[C@@H](O)[C@@H](OC)[C@H]1OC as the compound, how does the Potency read?
A: inactive

Q: For COC(=O)C[C@](O)(CCCC(C)(C)O)C(=O)O[C@@H]1C(OC)=CC23CCCN2CCc2cc4c(cc2[C@H]13)OCO4 (stereo not given in full), which Potency is on record?
A: inactive

Q: Which Potency does the source give for CCCn1c(=O)[nH]c(=O)c2[nH]cnc21 here?
A: inactive

Q: Which Potency does the source give for CC1(C)S[C@@H]2[C@H](N3C(=O)C(c4ccccc4)NC3(C)C)C(=O)N2[C@H]1C(=O)O (stereo not given in full) here?
A: inactive

Q: Which Potency does the source give for COc1cc(/C=C/C(=O)CC(=O)/C=C/c2ccc(O)c(OC)c2)ccc1O here?
A: 11.9 µM (active) and 21.8 µM (active)

Q: For NC(=O)[C@@H]1C[C@]2(NC(=O)NC2=O)c2cc(F)ccc2O1, which Potency is on record?
A: inactive

Q: Which Potency does the source give for O=P(O)(O)CP(=O)(O)O here?
A: inactive

Q: For N[C@@H](Cc1cnc[nH]1)C(=O)O, which Potency is on record?
A: inactive

Q: For OCCCNc1ccccc1, which Potency is on record?
A: inactive
